SW480 rerep: DNA re-replication induction in SW480 cells. SW480 DNA re-replication, Hoechst DNA content imaging, 48 h. Potency, µM (highest dose often 46.1 µM), for the others: top-dose re-replication activation, hits mostly activators. hit rate 1.8% among 340,000. AID 624297; further: % of control where 0% means no effect; nearly all actives have a fitted effect of over 55% in size
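Readout is total intensity of Hoechst-stained nuclei, excited at 405 nm and collected at 500-530 nm. Compound treatment lasted 48 hr at 37 C in 5% CO2 before staining.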
MCF10A rerep: inducers of DNA re-replication in MCF 10A breast cells; MCF 10A DNA re-replication, Hoechst nuclear intensity, 48 h; Potency, µM (top dose mostly 46.1 µM), inactives show top-dose activity, positive = re-replication, most hits filed as activators; hit rate 2.9% among 350,000; further: % of control where 0% means no effect; nearly all actives have a fitted effect of over 50% in size
KB-V1 cytotox: KB-V1 MDR subline cytotoxicity; AID 1347076; hit rate 3.4% among 400,000; KB-V1 MDR cells viability, CellTiter-Glo, 72 h; Potency, µM (highest dose often 46.1 µM), hits mostly cytotoxic; further: on the % scale 0 is the no-effect control and ±100 the full control effect; nearly all actives have a fitted effect of over 60% in size
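Readout: CellTiter-Glo luminescence, 10 min after addition. Cells: KB-V1 MDR subline, 72 h at 37 degrees C with compound. Analysis: corrected, normalized data fitted to concentration-effect curves.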
HT1080NT lethal: kills 2HG-producing HT-1080-NT fibrosarcoma cells | hit rate 1.6% among 360,000 | HT-1080-NT fibrosarcoma viability, CellTiter-Glo ATP luminescence, 48 h | Potency, µM (series often up to 46.1 µM), inactives show at the highest dose activity, negative = less viability, actives largely listed as cytotoxic;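 further: NT is the 2HG producing partner of a matched IDH1 knockdown line; 0% = DMSO-treated cells and -100% = media-only wells without cells; nearly all actives have a fitted effect of over 55% in size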
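Read-out is CellTiter-Glo luminescence after 10 minutes at room temperature, following 48 hours' compound treatment of HT-1080-NT cells (750 cells/well, RPMI, 5% FBS, 37 degrees C).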
KB-3-1 tox: kills parental KB-3-1 adenocarcinoma cells; Potency, µM (series often up to 46.1 µM), hits mostly cytotoxic; hit rate 1.4% among 400,000; KB-3-1 viability, CellTiter-Glo ATP luminescence, 72 h; further: on the % scale 0 is the no-effect control and ±100 the full control effect; nearly all actives have a fitted effect of over 60% in size
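KB-3-1 parental drug-naive adenocarcinoma cells in DMEM/10% FBS, incubated 72 h at 37 C with pin-transferred compounds across a concentration series. Viability by CellTiter-Glo luminescence; concentration-response curves fitted after normalization.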
HT1080 IDH1KD tx: HT-1080 IDH1 knockdown cell toxicity (counter line). HT-1080 IDH1 knockdown viability, ATP luminescence, 48 h. Potency, µM (top dose mostly 46.1 µM), for the others: at the top dose activity, negative = toxicity, most hits filed as cytotoxic. hit rate 2% among 360,000. AID 686971;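 further: 0% = DMSO wells and -100% = cell-free medium wells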
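% activity derives from luminescence (CellTiter-Glo), normalised to DMSO and no-cell wells. HT-1080-IDH1KD cells, 750/well, had 48 h compound exposure at 37 °C.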
The depositor's hits bear a star; i = inactive; ? = inconclusive; nt = not tested or not shown; [ ] = dose if it differs, or a comment. Only some compounds are listed: those with a hit (about 8% of all), similar ones and a draw of the others. The call rests on the fitted dose curve; in most records, active means well fitted curve in the direction sought with a large enough effect; inconclusive means small, poorly fitted or top-dose-only effect, or another doubt; inactive means no such curve, though single readings can be large; an effect the other way counts as inactive or inconclusive. Potency means the concentration at half of the fitted maximal effect.

SMILES	SW480 rerep	MCF10A rerep	KB-V1 cytotox	HT1080NT lethal	KB-3-1 tox	HT1080 IDH1KD tx
Cc1ccc(NC(=O)C2C3CCCC2C3c2ccccc2)c(C)c1 (centres undefined)	1.7%	?	i	10.8%	i	11.1%
CCOC(=O)c1c(C)c(C(=O)Nc2cc(OC)ccc2OC)c(C)n1CC	?	?	i	7.08µM*	i	7.08µM*
Cc1ccn2nc(S(=O)(=O)Nc3c(F)cccc3F)nc2n1	4.9%	13.9%	i	-3.6%	i	8.0%
Oc1c(Br)cc(Br)cc1Oc1ccc(Br)cc1Br	5.0%	5.8µM*	nt	nt	nt	nt
CC(=Nc1ccccc1N)c1c(O)n(C)c(=O)n(C)c1=O	-13.2%	17.9%	i	0.5%	i	-1.0%
Cn1c(O)c(C(=Nc2ccccc2)SCc2ccc(Cl)cc2)c(=O)n(C)c1=O	28.0%	?	5.17µM*	?	?	?
N/C(=N\[N+](=O)[O-])N/N=C/c1ccc(O)cc1	-0.6%	0.3%	?	-0.7%	i	-0.2%
O=c1[nH]c(=S)n(CCC2=CCCCC2)c(O)c1C=NC1CCN(Cc2ccccc2)CC1	-0.9%	8.3%	5.8µM*	-5.2%	?	-4.3%
COc1ccc(-c2noc(=O)n2Cc2cc(C)ccc2C)cc1	?	16.4µM*	?	?	?	?
CCCCn1c(N)c(C(=O)OCC2CCCO2)c2nc3ccccc3nc21 (centres undefined)	-1.9%	1.1%	i	?	i	-16.5%
FC(F)(F)c1ccc2c(c1)N(CCCN1CCN(CCCl)CC1)c1ccccc1S2	-2.8%	?	?	?	?	?
O=C1NC2C(=CC(O)C(O)C2O)c2cc3c(cc21)OCO3 (centres undefined)	22.6%	?	2.31µM*	?	3.26µM*	1.16µM*
CN1C(=O)N(C)C(=O)C2(Cc3cc([N+](=O)[O-])ccc3N(C)C2)C1=O	20.9%	-1.2%	i	3.4%	i	2.0%
Brc1ccc(Oc2ccc(Br)cc2Br)c(Br)c1	-4.9%	?	i	10.4%	i	0.5%
O=c1[nH]c2ccccc2n1C1CCN(C(c2ccccc2)c2nnnn2-c2ccc3c(c2)OCCO3)CC1 (centres undefined)	nt	nt	16.4µM*	?	?	?
O=C1CC2OCC=C3CN4CCC56c7ccccc7N1C5[C@H]2[C@H]3C[C@H]46 (some centres undefined) (tested in a mixture with another compound)	-4.5%	nt	nt	nt	nt	nt
Nc1c(C(=O)NCc2ccco2)c2nc3ccccc3nc2n1CCN1CCOCC1	5.17µM*	16.4µM*	?	?	i	?
CCN(CC)C(=O)c1ccc2c(c1)C1C(Cl)C(Sc3ccccc3[N+](=O)[O-])CC1C(C(=O)O)N2 (centres undefined)	-0.6%	1.1%	i	-15.6%	2.59µM*	-14.3%
Cc1cc(-n2c(/C=C/c3ccc(Br)s3)nc3ccccc3c2=O)ccc1Br	nt	nt	?	nt	i	nt
O=c1[nH]c(=O)n(CCC2=CCCCC2)c(O)c1/C=N/N1CCOCC1	-18.5%	-5.0%	i	-0.3%	i	0.1%
CC(C)(C)C(=O)c1cn(Cc2ccccc2)c2ccccc12	14.6%	4.0%	?	-28.5%	i	-17.9%
O=C(Nc1ccccc1)Oc1ccccc1	-4.9%	-5.8%	?	-11.3%	i	1.9%
CC(=NCCCn1ccnc1)c1c(O)n(C)c(=O)n(C)c1=O	-2.6%	-4.3%	i	2.7%[9.24 µM]	i	-6.4%
CCOC(=O)[C@]12Cc3cc4ccccc4cc3[C@H]1N(Cc1ccccc1)C(=O)c1cc(OC)ccc12	nt	nt	16.4µM*	20.6µM*	5.8µM*	14.6µM*
O=c1[nH]c(=S)n(-c2ccc(Cl)cc2)c(O)c1C=Nc1ccc(N2CCOCC2)cc1	-2.8%	19.4%	i	-3.3%	i	-3.0%
Cc1ccc(-c2cc(-c3ccccc3)cc(-c3ccccc3)[n+]2-c2ccccc2)cc1	12.8%[9.22 µM]	23.1µM*	i	?	?	11.6µM*

Bioassay records: PubChem BioAssay, National Center for Advancing Translational Sciences (NCATS)
